Laboratory results taken from PubChem BioAssay AID602449 (Sanford-Burnham Center for Chemical Genomics, 2012).
Among all 360,000 compounds or so, about 5,000 (1.4%) were called active.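 How the source made its calls: active means inhibition of 50% or more, scaled per plate between neutral and stimulator controls; inactive means the rest.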 This excerpt belongs to a sample that is enriched for actives.

Test: blockers of Ca2+-induced mitochondrial swelling – biochemical, isolated mouse mitochondria, absorbance, primary screen (AID 602449);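 further: 0% = DMSO wells given calcium and 100% = 1 mM EGTA wells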
Conditions: 30 min, at 10 µM, stronger effect = higher value

inhibition, active:
O=C(NNc1c2ccccc2nc2ccccc12)c1cc2ccccc2cc1O 104%
O=C(CSCc1ccc(Br)cc1)Nc1ccc(S(=O)(=O)N2CCCCCC2)cc1 58.6%
Cc1ccc(NC(=O)COc2ccc(-n3ccnc3)cc2)cc1Cl 83.4%
CCOC(=O)N1CCN(C(=O)c2ccc3c(c2)N(Cc2ccc(C)cc2)CCS3)CC1 89%
CCOC(=O)c1ccc(NC(=O)Cn2cnc3cc(C)c(C)cc32)cc1 96.9%
Cc1cc2ncn(CCCCOc3ccccc3)c2cc1C 77.9%
O=C1c2ccccc2C2=Nc3ccccc3SC(c3ccccc3F)C12 (centres undefined) 93.3%
CSCCC(NC(=O)c1cc([N+](=O)[O-])cc([N+](=O)[O-])c1)c1nc2ccccc2[nH]1 (centres undefined) 50.8%
Cc1ccc(C)c(S(=O)(=O)N2CCN(c3ncnc4sccc34)CC2)c1 86.5%
Fc1ccccc1CNC(=S)Nc1ccc(Cl)cc1 102%
Cc1ccccc1C(=O)NC(=S)Nc1ccc(N2CCN(C(=O)c3ccccc3)CC2)cc1 57.1%
N#Cc1c(-c2cccs2)nc(SCC(=O)c2ccc(Br)cc2)[nH]c1=O 53.9%
C=C1c2c(Cl)ccc(O)c2C(O)=C2C(=O)[C@]3(O)C(O)=C(C(N)=O)C(=O)[C@@H](N(C)C)[C@@H]3[C@@H](O)C12 (some centres undefined) 80.1%

inhibition, inactive:
CCCc1nn(C)c2c(=O)[nH]c(-c3cc(S(N)(=O)=O)ccc3OCC)nc12 -0.3%
COc1ccc(NC(=O)CN(C)C(=O)c2cc(C3CC3)nn2-c2ccccc2)cc1 -0.5%
CC1(C)C2CC=C(/C=N/NC(=O)C3CC3)C1C2 (centres undefined) -1.7%
CC(=O)Nc1cc(-c2ccccc2N(C)C)cn2c(-c3ccc(F)c(Cl)c3)cnc12 0.4%
COC(=O)C1(C)NC(c2ccccc2OC)C2C(=O)N(c3ccccc3)C(=O)C21 (centres undefined) 1.1%
O=C(NC(=O)c1cc(OCC(F)(F)F)ccc1OCC(F)(F)F)Nc1ccccc1 12.2%
C/C(=N/NC(=S)Nc1ccccc1)c1ccc2c(c1)OCO2 -0.4%
Clc1ccc(-c2cc(-c3ccccn3)on2)c(Cl)c1 2.1%
O=C(CNC(=O)OCc1ccccc1)Oc1cc2oc(=O)cc(-c3ccccc3)c2cc1Cl 7.5%
COCCn1c(CN(Cc2ccccc2)Cc2ccccc2)nc2c1c(=O)n(C)c(=O)n2C 0.9%
CNC(=O)Nc1cc(C(C)(C)C)no1 -2.3%
CC1CCCCC1NCC(=O)Nc1ccccc1C(=O)Nc1ccccc1 (centres undefined) 1.8%
O=C(O)c1ccc([N+](=O)[O-])cc1Sc1ccsc1 0.7%
N#Cc1nc(N)nc(N(c2ccccc2)c2ccccc2)n1 0%
COc1ccc(N2CCN(C(=O)CCc3nc(-c4ccc(C)cc4)no3)CC2)cc1 -0.2%
COc1ccc(NC(=O)C(=O)NCC(c2ccco2)N2CCc3ccccc3C2)cc1 (centres undefined) 0.5%
Clc1ccc(C2=CSC3=Nc4cccc5cccc(c45)N23)cc1 6.8%
C[C@H]1CN([C@@H](C)CO)C(=O)CCCn2cc(nn2)CO[C@@H]1CN(C)S(=O)(=O)c1ccccc1C#N -0.4%
COc1cc(CNCc2cccs2)cc(Br)c1OC -0.5%
Nc1ncnc2c1ncn2[C@@H]1O[C@H](CNCc2cccn2-c2nccs2)[C@@H](O)[C@H]1O -2.5%
CCCNC(=O)C1(C)CCN1C(=O)C1(c2ccccc2)CC1 (centres undefined) -0.6%
CCCCCCNCCn1cnc2c(N)ncnc21 -0.8%
O=C(Nc1ccccc1)c1ccc2nsnc2c1 -1.8%
CC(C)(CNC(=O)Cc1ccc(Cl)cc1Cl)N1CCOCC1 1.9%
CCC1CCCCN1C(=S)Nc1ccc(SC(F)F)cc1 (centres undefined) 34%
Cc1ccccc1OCCOc1ccc([N+](=O)[O-])cc1/C=N/n1cnnc1 3.3%
O=C(CNCCC1=CCCCC1)Nc1ccccc1N1CCCCCC1 11.6%
CC(C)Oc1ccc(C(=O)Nc2cc(=O)n(C)c(=O)n2C)cc1 -1.9%
O=C(OC1CC2CC1[C@H]1CCCCN1C2=O)N1CCOCC1 (some centres undefined) -3%
O=c1[nH]c(/C=C/c2cccc(Br)c2)nc2ccccc12 2.1%
C=CCn1c(N)cc(=O)nc1SCC(=O)Nc1cccc2ccccc12 0.1%
CCCCC(=O)N(C)c1c(CC)nc2c(OCc3ccc(Cl)cc3Cl)cccn12 -1.5%
COc1ccc(S(=O)(=O)NNC(=O)Nc2ccc(C)cc2)c(OC)c1 -0.8%
O=C(CN1CCC(NC(=O)Nc2ccccc2)CC1)Nc1cccc([N+](=O)[O-])c1 -0.8%
COc1cccc(NC(=O)Nc2nnc(N3CCCCC3C)s2)c1 (centres undefined) 0.5%
Cc1cccc(NS(=O)(=O)c2cccc(C(=O)NNC(=O)c3ccccc3O)c2)c1 6.9%
CCOC(=O)CNC(=O)CSc1ncccc1-c1nc2ccccc2[nH]1 0%
NC1=NC(=O)C(Cc2cccc(Cl)c2Cl)S1 (centres undefined) 1.7%
COc1cccc(NC(=O)Cn2cnc3sc(C)c(S(=O)(=O)N4CCN(C)CC4)c3c2=O)c1 0.8%
CCCc1ccc(OCCNC(=O)c2ccccc2Br)cc1 0.4%
O=C(Nc1cccc(Cl)c1)c1cncn1-c1ccc(F)cc1 -1.7%
COc1cccc(N(Cc2nnc3n2CCCCC3)C(=O)Nc2ccccc2F)c1 0.7%
Cc1cc(Cl)c2oc(C(=O)NC(C)c3ccncn3)c(C)c2c1 (centres undefined) -0.4%
Cc1ccc(NC(=O)c2sccc2C)cc1[N+](=O)[O-] -8.8%
O=C(CSc1ccccc1)Nc1nnc(/C=C/c2ccccc2)s1 2.2%
Cc1cc(N2CCCC2)ccc1NC(=O)COc1ccc(Cl)cc1 -0.2%
